In PubChem BioAssay AID493168 (National Center for Advancing Translational Sciences (NCATS), 2011):
Inconclusive results are not listed. A number with no mark means an inactive call. The source made the active and inactive calls. Calls follow the shape of the dose curve; as a rule, active = well fitted inhibition curve with a large enough effect; inconclusive = small, poorly fitted or top-dose-only effect, or effect the other way; inactive = flat fitted curve, though single readings scatter.

Target: Ubiquitin carboxyl-terminal hydrolase 2 (Homo sapiens) (UniProt O75604)
Assay: Confirmation Assay for Inhibitors of Ubiquitin-specific Protease USP2a Using CHOP2 as the Reporter; also: nearly all actives have a fitted effect of over 55% in size;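 as to activity change, negative = inhibition: plate controls were DMSO wells for no effect and full inhibition by NEM control for full effect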
Conditions: USP2 core, Ub-CHOP2 coupled reporter fluorescence; series mostly up to 38.3 µM; activity change, negative = inhibition: at the top concentration
Summary of the method: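 Ub-CHOP2 cleavage coupled to reporter activation was read by fluorescence after 60 min at RT, with 25 nM final Ub-CHOP2 and substrate. Enzyme (10 nM final USP2 core) first sat 30 min with compound; data were normalized to NEM and fitted to concentration-response curves.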
Potency is read from the fitted curve at half-maximal effect.

Sequence of Ubiquitin carboxyl-terminal hydrolase 2 (Homo sapiens) (O75604 whole entry, looked up): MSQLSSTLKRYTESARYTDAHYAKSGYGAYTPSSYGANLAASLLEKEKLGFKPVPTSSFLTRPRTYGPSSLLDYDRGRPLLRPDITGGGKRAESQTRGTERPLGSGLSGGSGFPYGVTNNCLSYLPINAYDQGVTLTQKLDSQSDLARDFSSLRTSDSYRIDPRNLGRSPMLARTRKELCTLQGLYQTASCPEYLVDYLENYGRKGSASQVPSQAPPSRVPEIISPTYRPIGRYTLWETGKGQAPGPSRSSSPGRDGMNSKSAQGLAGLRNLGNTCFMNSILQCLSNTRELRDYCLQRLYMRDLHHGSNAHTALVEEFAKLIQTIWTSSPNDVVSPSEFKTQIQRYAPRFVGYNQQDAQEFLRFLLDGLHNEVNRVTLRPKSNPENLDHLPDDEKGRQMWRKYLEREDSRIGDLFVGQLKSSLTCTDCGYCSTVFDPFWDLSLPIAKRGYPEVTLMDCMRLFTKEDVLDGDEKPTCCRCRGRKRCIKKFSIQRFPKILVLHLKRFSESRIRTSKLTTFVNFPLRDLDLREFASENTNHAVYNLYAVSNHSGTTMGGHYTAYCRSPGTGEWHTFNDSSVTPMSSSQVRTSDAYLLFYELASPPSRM

Row | SMILES | activity change, negative = inhibition [%] | Potency
1 | COc1ccc(-n2c(O)c(/C=N/n3cnnc3)c3ccccc3c2=O)cc1 | 3.94 | 
2 | CCOc1ccc(NC(=O)N(CCCN2CCOCC2)Cc2cccnc2)cc1 | 0.0836 | 
3 | O=C(c1ccc([N+](=O)[O-])cc1)N(Cc1ccc(Cl)cc1)N1C(=O)CCCC1=O | -1.63 | 
4 | COc1ccc(CNS(=O)(=O)c2ccc(S(=O)(=O)N3CCCCC3)cc2)cc1 | -0.642 | 
5 | COC(=O)c1[nH]c2cc(OC)ccc2c1N | 3.18 | 
6 | CC(=O)N1c2c(cc(Br)cc2S(=O)(=O)NCc2cccnc2)CC1C (stereo unspecified) | 2.31 | 
7 | COCCn1c(SCC(=O)Nc2cc(C)on2)nnc1-c1ccccc1 | 1.16 | 
8 | COC(=O)[C@@]12CCCCN1[C@H](c1ccc(-c3ccc(Cl)c(Cl)c3)cc1)[C@H]1C(=O)N(C)C(=O)[C@H]12 | 0.0461 | 
9 | CS(=O)(=O)c1nc(-c2ccc(Br)cc2)cc(-c2ccccc2)c1C#N | -2.62 | 
10 | O=C(CC1Oc2ccccc2NC1=O)NCc1ccc(Cl)cc1 (stereo unspecified) | -0.66 | 
11 | Cc1ccc(NC(=O)c2cc(-c3ccco3)nc3ccccc23)cc1S(=O)(=O)N1CCOCC1 |  | 11.7 µM (active)
12 | Cn1c(C(=O)NCCN2CCOCC2)cc2c(=O)n(C)c3ccccc3c21 | -0.508 | 
13 | Cn1c(=O)[nH]c(=O)c2c1nc(NCc1ccccc1)n2CCCc1ccccc1 | -1.02 | 
14 | O=C1/C(=C/C=C/c2ccco2)SC(=S)N1c1ccc(O)cc1 |  | 5.21 µM (active)
15 | Cc1ccc(S(=O)(=O)N2[C@@H](c3ccc(C(C)(C)C)cc3)C(C(=O)O)=CC[C@H]2c2ccc(Cl)cc2)cc1 |  | 14.7 µM (active)
16 | COc1ccc(/C=C\C(=O)O[C@@H]2C(O)C(O[C@@H]3OC(C)[C@H](O[C@@H]4OCC(O[C@H]5O[C@H](CO)[C@@H](O)C(O)C5O)C(O)C4O)C(O)C3O)[C@H](OC(=O)[C@]34CCC(C)(C)C[C@@H]3C3=CCC5[C@@]6(C)CC(O)C(O[C@@H]7OC(CO)C(O)[C@H](O)[C@H]7O)[C@@](C)(C(=O)O)C6CC[C@@]5(C)[C@]3(CO)CC4)O[C@H]2C)cc1 (stereo partly specified) | 2.28 | 
